Bioassay records: PubChem BioAssay, National Center for Advancing Translational Sciences (NCATS)
An excerpt weighted towards active compounds, which were near 2.7% of everything screened.
12-LOX inh: Primary qHTS assay for inhibitors of human arachidonate 12S-lipoxygenase (ALOX12): Round 2; purified 12hLO, xylenol orange hydroperoxide absorbance; Potency, µM (doses to about 108 µM), for the others: top-dose activity change, negative = inhibition, actives largely listed as inhibitors; 580,000 tested, 1.1% active; AID 1671190, 2021; also: potency is read from the fitted curve at half-maximal effect; % is scaled to controls: 0 for no effect and ±100 for the full control effect
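Purified human 12hLO at 150 nM in 25 mM Hepes, 0.01% Triton X-100, pH 7.0, preincubated 15 min at room temperature with compound. Reaction started with 40 uM arachidonic acid, 30 min at room temperature. Hydroperoxide measured by Fe-xylenol orange, 573/405 nm absorbance ratio.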
LDHA inh: qHTS assay for inhibitors of human lactate dehydrogenase | L-lactate dehydrogenase A chain (Homo sapiens), P00338 | purified LDHA, NADH/diaphorase-resazurin fluorescence; hits give low values | activity change, % (values are at about 110 or 230 µM) | 480,000 tested, 0.15% active | AID 1347041, 2019; in the data active = activity change below about -30%; inconclusive = mostly about -25% to -30%;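 also: plate controls were DMSO wells for no effect and wells without enzyme for full effect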
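Remaining NADH was detected by diaphorase (0.133 mg/mL) converting 37 µM resazurin to fluorescent resorufin, read at 0 and 20 minutes. The preceding 5-minute room-temperature reaction used 2 nM LDHA, 0.2 mM sodium pyruvate and 0.06 mM NADH at pH 7.4.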
A549 viability: Nrf2 qHTS screen for inhibitors: counterscreen for cytotoxicity | A549 ARE-Fluc cells, CellTiter-Fluor viability, 18-24 h | Potency, µM (series often up to 46 µM), for the others: at the highest dose activity change, negative = cytotoxicity, most hits filed as inhibitors | 390,000 tested, 0.16% active | AID 504648, 2011; also: potency is read from the fitted curve at half-maximal effect; % is scaled to controls: 0 for no effect and ±100 for the full control effect
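Cytotoxicity counterscreen: CellTiter-Fluor fluorescence was measured in A549 ARE_Fluc cells after 18-24 h of compound exposure in a concentration series. The subsequent BugLite luminescent read reports ARE-luciferase activity.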
Nrf2 inh: Nrf2 qHTS screen for inhibitors; A549 ARE-Fluc reporter, luciferase luminescence, 18-24 h; Potency, µM (highest dose often 46 µM), for the others: at the highest dose activity change, negative = inhibition, actives largely listed as inhibitors; 360,000 tested, 2.1% active; AID 504444, 2011; also: potency is read from the fitted curve at half-maximal effect; % is scaled to controls: 0 for no effect and ±100 for the full control effect; nearly all actives have a fitted effect of over 60% in size
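Nrf2 activity is the BugLite luminescence, read 15 min after reagent at room temperature, following CellTiter-Fluor cytotoxicity readout (30 min, 37C). Compound titrations were applied for 18-24 h to 5000 A549 ARE_Fluc cells/well in 5% FBS OPTI-MEM.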
ERG Ets-DNA blk: qHTS for Small Molecule Inhibitors of the ERG Ets/DNA interaction; Potency, µM (highest dose often 76.9 µM), without a hit: at the highest dose FP activity, negative = inhibition, hits mostly inhibitors; fluorescence polarization, His-ERG Ets domain / labelled DNA; Transcriptional regulator ERG (Homo sapiens), P11308; 370,000 tested, 0.028% active; active = well fitted inhibition curve with a large enough effect in the polarisation, with a control signal flat; inconclusive = small, poorly fitted or top-dose-only effect, or effect the other way, or a change in a side signal; inactive = no such curve, though single readings can be large or run the other way; the % refers to the polarisation;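 also: polarization taken with two DNA probes labelled with fluorescein and Texas red; potency is read from the fitted curve at half-maximal effect; % of control where 0% means no effect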
Target sequence (P11308 whole entry, looked up, the tested form may be a part): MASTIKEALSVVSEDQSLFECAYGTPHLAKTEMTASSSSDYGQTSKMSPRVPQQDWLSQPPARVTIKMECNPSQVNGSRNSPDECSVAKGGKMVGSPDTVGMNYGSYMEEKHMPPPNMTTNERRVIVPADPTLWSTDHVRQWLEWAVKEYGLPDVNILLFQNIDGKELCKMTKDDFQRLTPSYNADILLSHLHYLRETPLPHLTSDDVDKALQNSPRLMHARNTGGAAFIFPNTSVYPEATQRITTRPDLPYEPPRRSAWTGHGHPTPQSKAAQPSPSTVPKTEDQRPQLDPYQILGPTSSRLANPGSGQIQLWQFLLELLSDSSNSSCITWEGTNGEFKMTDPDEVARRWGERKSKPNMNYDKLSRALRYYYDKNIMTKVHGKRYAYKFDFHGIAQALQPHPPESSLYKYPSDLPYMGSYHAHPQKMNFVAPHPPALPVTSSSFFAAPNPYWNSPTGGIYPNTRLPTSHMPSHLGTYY
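His-tagged ERG Ets domain (1 uM in the protein solution; 300mM KCl, 50mM Tris-HCl, 1mM EDTA, 1mM DTT, pH 7.5) received compound, then a probe mix of 5 nM fluorescein-DNA and 100nM Texas-615-DNA. Fluorescence polarization was read for both dyes.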
Nrf2 ARE act: qHTS of Nrf2 Activators. AREc32 ARE-luciferase reporter (MCF7-derived line), luminescence, 24 h. Potency, µM (top dose mostly 46.1 µM), for inactives: top-dose activation, most hits filed as activators. 410,000 tested, 0.31% active; also: potency is read from the fitted curve at half-maximal effect; % of control where 0% means no effect; nearly all actives have a fitted effect of over 65% in size
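For detection, Steady-Glo was added and plates sat 30 min at RT; before that, AREc32_Fluc cells grown overnight in OPTI-MEM/5% FBS had been treated with 23 nL compound for 24 hr at 37 deg C.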
The depositor's hits bear a star; ? = inconclusive; . = not tested or not shown; [ ] = dose if it differs, or a comment. Unless noted, calls follow the shape of the dose curve; as a rule, active = well fitted curve in the direction sought with a large enough effect; inconclusive = small, poorly fitted or top-dose-only effect, or another doubt; inactive = no such curve, though single readings can be large; an effect the other way counts as inactive or inconclusive.

SMILES	12-LOX inh	LDHA inh	A549 viability	Nrf2 inh	ERG Ets-DNA blk	Nrf2 ARE act
COC(=O)c1cn(NC(=O)c2cc([N+](=O)[O-])ccc2F)c(=O)c2ccccc12	-18.3%	-5.2	-16.1%	5.17µM*	2.2%	17.6%
O=C(Nc1ccc(C(F)(F)F)cc1)c1csc(-c2ccncc2)n1	-14.2%	-6.8	-10.6%	18.4µM*	12.3%	8.1%
CCN(CC)S(=O)(=O)c1ccc(C(=O)NCc2ccc3c(c2)cc(C)n3C)cc1	?	-2.7	-2.0%	-10.8%	31.6µM*	2.2%
S=c1[nH]nc(CSCc2ccccc2Cl)n1C1CCCCC1	44.7µM*	-3.6	5.9%	-3.5%	-5.8%	1.4%
CCOc1ccc(NC(=S)Nc2ccc3nsnc3c2)cc1	?	15.6	-5.9%	20.9%	-6.5%	5.0%
CC(C)c1ccc(/C=N/NC(=O)Cc2ccccc2)cc1	?	-4.0	.	.	.	.
O=C(COCc1cc(-c2ccc(F)cc2)on1)Nc1cc(Cl)ccc1O	-11.4%	-16.3	3.3%	?	-2.3%	6.31µM*
CC(=O)NC(c1ccc(C)cc1)c1cc([N+](=O)[O-])c2cccnc2c1O (stereo not drawn)	44.7µM*	20.7	?	11.6µM*	-6.0%	-0.1%
Cc1cccc(OCc2nnc(SCC(=O)c3ccccc3)o2)c1	4.5%	-0.6	1.3%	13.0%	5.9%	3.1%
CC(C)c1ccc(C(NC(=O)c2nn(C)c(=O)c3ccccc23)C(C)C)cc1 (stereo not drawn)	?	6.7	.	.	.	.
S=C(Nc1ccc(Oc2ccccc2)cc1)NC1CCCCCC1	28.2µM*	-3.5	-7.4%	?	7.8%	3.4%
O=C1C(=O)N(Cc2cccnc2)C(c2ccccn2)/C1=C(\O)c1ccccc1 (stereo not drawn)	?	-4.6	.	.	.	.
CCCCc1c(C)nc2ccc(OC)cc2c1SCCC(=O)O	44.7µM*	-13.3	0.7%	-1.8%	0.0%	0.7%
S=c1[nH]nc(-c2ccco2)n1/N=C/c1cccc(Cl)c1Cl	?	-12.8	-2.9%	2.9%	-5.6%	8.91µM*
Cc1cccc(C)c1NC(=O)CN(C)C(=O)c1cccc(S(=O)(=O)N2CCN(c3ccccc3)CC2)c1	2.7%	2.0	3.7%	-25.5%	-18.4%	-0.2%
CC(NCc1ccccc1C#N)c1ccccc1F (stereo not drawn)	39.8µM*	-20.0	.	.	.	.
COc1ccccc1-c1ccccc1CN1CCC(C)(NC(C)=O)C1 (stereo not drawn)	2.3%[176 µM]	.	.	.	.	.
O=c1[nH]cc(Cc2ccccc2)c(=O)[nH]1	?	-7.0	.	.	.	0.3%
S=c1[nH]nc(-c2ccco2)n1-c1ccc(Cl)cc1	39.8µM*	-0.2	0.6%	-13.9%	13.7%	0.4%
CCN(CC)CCCC(C)NC(=O)Nc1ccc(Cl)cc1 (stereo not drawn)	?	-1.3	.	.	.	.
CC(=O)NC(c1ccco1)c1ccc2cccnc2c1O (stereo not drawn)	.	7.8	-19.4%	16.4µM*	-2.6%	-1.1%
Cc1nnc(N/N=C/c2cccc(OCc3ccc(Cl)c(Cl)c3)c2)n1N	17.8µM*	47.7	?	-16.5%	-5.3%	-2.5%
CCOc1cc(/C=C2\C(=O)ON=C2c2ccccc2)ccc1OC	12.6µM*	-60.9*	-0.5%	1.1%	-5.1%	2.5%
CCC1(c2ccccc2)NC(=O)N(Cc2coc(-c3cccs3)n2)C1=O (stereo not drawn)	?	7.5	.	.	.	.
O=C(O)C(c1c[nH]c2cc(Cl)ccc12)N1CCN(C/C=C/c2ccccc2)CC1 (stereo not drawn)	44.7µM*	-5.3	.	.	.	.
NS(=O)(=O)c1ccc(N/N=C/c2sc(Nc3ccccc3)nc2Cl)c([N+](=O)[O-])c1	3.6%	0.1	.	.	.	.
COc1ccc(C=NNc2ccc(S(=O)(=O)Nc3ccccc3C(=O)O)cc2[N+](=O)[O-])c(OC)c1	.	-70.6*	?	-2.4%	10.4%	0.2%
